What all share (assay): DAPPL (digital affinity profiling via proximity ligation, sequencing); 10 mM Tris-HCl pH 7.5, 50 mM NaCl, 1 mM DTT, 4% glycerol, room temperature, 30 min; GST-TFs on glutathione beads, 16-mer random dsDNA library, 0.1% formaldehyde crosslink after washing; high values mean tight binding
The target of one assay is T1, FEV (Homo sapiens, UniProt Q99581 1-238).
T1 sequence: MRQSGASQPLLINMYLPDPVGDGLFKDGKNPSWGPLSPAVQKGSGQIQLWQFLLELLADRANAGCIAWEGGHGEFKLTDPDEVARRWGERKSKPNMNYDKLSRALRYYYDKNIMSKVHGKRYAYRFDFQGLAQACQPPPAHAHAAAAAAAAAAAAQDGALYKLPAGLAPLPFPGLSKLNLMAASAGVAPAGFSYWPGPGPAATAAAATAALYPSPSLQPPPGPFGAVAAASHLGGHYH
Particulars: protein: recombinant; tags: N-terminal GST; dsDNA, one strand shown. The method in brief:
(§1)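 A tag-only sample was pooled with DNA-barcoded human transcription factors that had been expressed in yeast as GST fusions and captured on glutathione beads. The pools were incubated for 30 min at room temperature with 200 nmole of a random double-stranded 16-mer DNA library in Tris/NaCl/DTT/glycerol buffer, then washed, crosslinked with 0.1% formaldehyde, proximity-ligated (BsaI/T4 ligase, 1 h, 37 °C), PCR-amplified and sequenced on an Illumina NextSeq500. Binding signal is each hexamer's read frequency for a factor divided by its frequency for the tag-only sample.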

Another assay deals with ETV5 (Homo sapiens, UniProt P41161 1-510). Particulars: protein: recombinant; tags: N-terminal GST; dsDNA, one strand shown. Summed up: as §1
The next assay addresses HSF1 (Homo sapiens, UniProt Q00613 1-529). To be noted: protein: recombinant; tags: N-terminal GST; chain copies: 3; dsDNA, one strand shown. The method in brief:
as §1

The target in a further assay is T2, SPIC (Homo sapiens, UniProt Q8N5J4 1-248).
T2 sequence: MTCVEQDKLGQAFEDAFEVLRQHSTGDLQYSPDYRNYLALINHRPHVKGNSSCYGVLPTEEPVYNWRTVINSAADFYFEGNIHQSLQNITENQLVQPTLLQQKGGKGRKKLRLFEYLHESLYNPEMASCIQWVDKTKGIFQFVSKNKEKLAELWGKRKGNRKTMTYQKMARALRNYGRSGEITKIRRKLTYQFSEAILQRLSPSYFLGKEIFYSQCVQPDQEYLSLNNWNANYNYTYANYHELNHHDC
To be noted: protein: recombinant; tags: N-terminal GST; dsDNA, one strand shown. Summed up:
as §1

The target of the next assay is ELF4 (Homo sapiens, UniProt Q99607 1-663). To be noted: protein: recombinant; tags: N-terminal GST; dsDNA, one strand shown. Summed up: as §1
A further assay concerns the target T3, ELK4 (Homo sapiens, UniProt P28324-2 1-405).
T3 sequence: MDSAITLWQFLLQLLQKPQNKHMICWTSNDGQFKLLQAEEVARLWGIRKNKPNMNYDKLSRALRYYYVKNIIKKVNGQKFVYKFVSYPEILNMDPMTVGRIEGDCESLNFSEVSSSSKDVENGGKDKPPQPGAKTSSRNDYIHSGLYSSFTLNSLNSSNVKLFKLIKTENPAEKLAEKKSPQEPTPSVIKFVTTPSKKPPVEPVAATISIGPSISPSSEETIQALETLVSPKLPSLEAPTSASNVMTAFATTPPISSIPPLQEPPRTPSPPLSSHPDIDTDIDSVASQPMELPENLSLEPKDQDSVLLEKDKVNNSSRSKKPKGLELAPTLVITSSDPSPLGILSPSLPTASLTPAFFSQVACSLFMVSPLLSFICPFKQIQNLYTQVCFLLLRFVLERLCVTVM
Particulars: protein: recombinant; tags: N-terminal GST; dsDNA, one strand shown. The method in brief:
as §1

The next assay addresses T4, ETV2 (Homo sapiens, UniProt O00321 1-342).
T4 sequence: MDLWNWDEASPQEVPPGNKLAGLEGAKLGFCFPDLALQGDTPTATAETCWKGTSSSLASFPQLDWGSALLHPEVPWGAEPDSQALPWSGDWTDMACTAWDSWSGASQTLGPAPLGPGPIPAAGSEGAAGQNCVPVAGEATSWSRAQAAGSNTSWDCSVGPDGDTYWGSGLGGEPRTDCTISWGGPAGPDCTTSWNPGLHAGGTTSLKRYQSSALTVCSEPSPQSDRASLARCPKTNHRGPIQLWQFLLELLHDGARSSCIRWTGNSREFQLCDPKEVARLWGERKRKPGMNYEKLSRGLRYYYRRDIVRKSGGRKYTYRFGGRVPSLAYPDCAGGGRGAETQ
Particulars: protein: recombinant; tags: N-terminal GST; dsDNA, one strand shown. The method in brief:
as §1

A further assay concerns the target T5, ELF3 (Homo sapiens, UniProt P78545 1-371).
T5 sequence: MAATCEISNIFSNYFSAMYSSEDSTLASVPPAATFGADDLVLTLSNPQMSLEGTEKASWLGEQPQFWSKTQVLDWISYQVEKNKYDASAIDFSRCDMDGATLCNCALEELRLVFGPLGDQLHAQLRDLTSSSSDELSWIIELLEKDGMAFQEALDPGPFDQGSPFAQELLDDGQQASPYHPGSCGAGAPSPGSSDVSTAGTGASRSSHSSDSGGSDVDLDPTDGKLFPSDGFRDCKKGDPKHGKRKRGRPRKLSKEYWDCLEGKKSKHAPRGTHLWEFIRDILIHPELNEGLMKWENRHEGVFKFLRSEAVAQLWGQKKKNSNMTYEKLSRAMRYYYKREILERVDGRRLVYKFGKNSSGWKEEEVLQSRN
Particulars: protein: recombinant; tags: N-terminal GST; dsDNA, one strand shown. Summed up: as §1

A further assay addresses CRX (Homo sapiens, UniProt O43186 1-299). To be noted: protein: recombinant; tags: N-terminal GST; dsDNA, one strand shown. The method in brief: as §1
A further assay deals with ETV1 (Homo sapiens, UniProt P50549 1-477). Particulars: protein: recombinant; tags: N-terminal GST; dsDNA, one strand shown. The method in brief: as §1
A further assay concerns the target T6, ERF (Homo sapiens, UniProt P50548 1-548).
T6 sequence: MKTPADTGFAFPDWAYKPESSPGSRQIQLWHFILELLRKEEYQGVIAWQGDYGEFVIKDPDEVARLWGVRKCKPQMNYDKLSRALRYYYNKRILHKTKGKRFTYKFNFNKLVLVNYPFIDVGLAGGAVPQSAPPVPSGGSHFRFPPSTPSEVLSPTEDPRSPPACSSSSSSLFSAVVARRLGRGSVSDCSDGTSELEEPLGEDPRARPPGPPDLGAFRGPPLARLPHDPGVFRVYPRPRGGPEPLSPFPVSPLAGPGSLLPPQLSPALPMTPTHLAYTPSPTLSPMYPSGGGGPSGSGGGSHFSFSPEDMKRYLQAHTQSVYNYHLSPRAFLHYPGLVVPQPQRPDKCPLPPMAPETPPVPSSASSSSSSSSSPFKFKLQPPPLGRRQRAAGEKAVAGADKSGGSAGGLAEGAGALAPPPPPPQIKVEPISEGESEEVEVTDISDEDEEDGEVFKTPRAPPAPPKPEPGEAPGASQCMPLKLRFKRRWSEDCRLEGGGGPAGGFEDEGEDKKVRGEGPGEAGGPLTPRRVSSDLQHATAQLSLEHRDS
Particulars: protein: recombinant; tags: N-terminal GST; dsDNA, one strand shown. Summed up:
as §1

A further assay addresses T7, ETV3L (Homo sapiens, UniProt Q6ZN32 1-361).
T7 sequence: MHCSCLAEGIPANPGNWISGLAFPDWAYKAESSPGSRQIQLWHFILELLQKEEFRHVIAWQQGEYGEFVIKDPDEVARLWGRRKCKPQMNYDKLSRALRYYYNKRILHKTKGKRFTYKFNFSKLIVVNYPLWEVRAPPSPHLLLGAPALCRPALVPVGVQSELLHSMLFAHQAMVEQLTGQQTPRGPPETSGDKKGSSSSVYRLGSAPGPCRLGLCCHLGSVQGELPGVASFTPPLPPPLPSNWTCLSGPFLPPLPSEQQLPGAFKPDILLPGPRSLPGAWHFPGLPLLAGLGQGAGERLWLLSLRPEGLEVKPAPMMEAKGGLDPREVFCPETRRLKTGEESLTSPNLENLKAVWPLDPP
Particulars: protein: recombinant; tags: N-terminal GST; dsDNA, one strand shown. The method in brief:
as §1

The next assay deals with T8, ETS2 (Homo sapiens, UniProt P15036 1-469).
T8 sequence: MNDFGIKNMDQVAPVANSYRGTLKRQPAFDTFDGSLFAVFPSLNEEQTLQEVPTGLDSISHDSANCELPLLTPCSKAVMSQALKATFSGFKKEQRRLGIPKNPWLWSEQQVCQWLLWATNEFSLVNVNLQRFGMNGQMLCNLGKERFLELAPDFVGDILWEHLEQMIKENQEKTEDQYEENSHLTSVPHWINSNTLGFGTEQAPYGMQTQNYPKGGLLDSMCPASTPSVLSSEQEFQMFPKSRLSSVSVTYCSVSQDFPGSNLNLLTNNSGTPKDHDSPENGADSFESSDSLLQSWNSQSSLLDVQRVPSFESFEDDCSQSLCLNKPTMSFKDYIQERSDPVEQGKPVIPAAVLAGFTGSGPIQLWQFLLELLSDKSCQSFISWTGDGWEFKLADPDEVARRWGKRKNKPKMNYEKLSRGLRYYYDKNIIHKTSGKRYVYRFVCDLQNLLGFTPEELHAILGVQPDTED
Particulars: protein: recombinant; tags: N-terminal GST; dsDNA, one strand shown. The method in brief:
as §1

The target in the next assay is T9, SPDEF (Homo sapiens, UniProt O95238 1-335).
T9 sequence: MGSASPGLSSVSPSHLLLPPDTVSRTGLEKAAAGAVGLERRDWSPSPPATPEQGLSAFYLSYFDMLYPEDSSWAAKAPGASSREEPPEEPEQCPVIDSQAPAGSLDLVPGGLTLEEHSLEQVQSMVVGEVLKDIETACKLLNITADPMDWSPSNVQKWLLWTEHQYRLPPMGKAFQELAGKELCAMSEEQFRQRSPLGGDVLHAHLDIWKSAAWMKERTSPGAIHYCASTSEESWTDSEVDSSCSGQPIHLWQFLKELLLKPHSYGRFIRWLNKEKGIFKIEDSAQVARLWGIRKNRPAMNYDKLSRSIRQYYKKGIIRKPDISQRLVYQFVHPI
To be noted: protein: recombinant; tags: N-terminal GST; dsDNA, one strand shown. Summed up: as §1

The next assay has as its target T10, ETV7 (Homo sapiens, UniProt Q9Y603 1-341).
T10 sequence: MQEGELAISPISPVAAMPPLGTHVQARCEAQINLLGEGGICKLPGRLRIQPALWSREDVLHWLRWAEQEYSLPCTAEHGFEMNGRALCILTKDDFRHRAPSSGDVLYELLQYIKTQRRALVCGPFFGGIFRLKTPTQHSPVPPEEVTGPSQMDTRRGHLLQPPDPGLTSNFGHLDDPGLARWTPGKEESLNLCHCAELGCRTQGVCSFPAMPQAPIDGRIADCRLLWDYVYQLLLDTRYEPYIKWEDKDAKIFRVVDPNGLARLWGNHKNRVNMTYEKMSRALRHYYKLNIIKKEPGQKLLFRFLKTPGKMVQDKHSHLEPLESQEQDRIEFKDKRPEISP
Particulars: protein: recombinant; tags: N-terminal GST; dsDNA, one strand shown. Summed up: as §1

For the next assay, the target named is T11, ELF5 (Homo sapiens, UniProt Q9UKW6-2 1-255).
T11 sequence: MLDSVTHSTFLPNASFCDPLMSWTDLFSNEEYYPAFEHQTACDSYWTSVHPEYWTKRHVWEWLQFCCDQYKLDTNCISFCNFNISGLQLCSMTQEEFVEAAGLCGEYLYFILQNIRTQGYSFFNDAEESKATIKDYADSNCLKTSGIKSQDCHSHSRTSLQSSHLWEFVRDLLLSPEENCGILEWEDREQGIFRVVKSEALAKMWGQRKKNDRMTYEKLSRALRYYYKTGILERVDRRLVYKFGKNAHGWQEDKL
To be noted: protein: recombinant; tags: N-terminal GST; dsDNA, one strand shown. Summed up:
as §1

A further assay deals with T12, ETV3 (Homo sapiens, UniProt P41162-2 1-143).
T12 sequence: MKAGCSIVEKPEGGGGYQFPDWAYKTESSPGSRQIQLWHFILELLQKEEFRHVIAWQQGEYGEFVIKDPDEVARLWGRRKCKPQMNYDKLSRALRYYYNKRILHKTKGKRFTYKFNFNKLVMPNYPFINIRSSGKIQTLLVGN
Particulars: protein: recombinant; tags: N-terminal GST; dsDNA, one strand shown. The method in brief: as §1

In a further assay the target is ETV6 (Homo sapiens, UniProt P41212 1-452). Particulars: protein: recombinant; tags: N-terminal GST; dsDNA, one strand shown. The method in brief:
as §1

This passage reports binding signal results from publication PMC7862700, “An all-to-all approach to the identification of sequence-specific readers for epigenetic DNA modifications on cytosine”.

Sequence of HSF1 (Q00613 whole entry): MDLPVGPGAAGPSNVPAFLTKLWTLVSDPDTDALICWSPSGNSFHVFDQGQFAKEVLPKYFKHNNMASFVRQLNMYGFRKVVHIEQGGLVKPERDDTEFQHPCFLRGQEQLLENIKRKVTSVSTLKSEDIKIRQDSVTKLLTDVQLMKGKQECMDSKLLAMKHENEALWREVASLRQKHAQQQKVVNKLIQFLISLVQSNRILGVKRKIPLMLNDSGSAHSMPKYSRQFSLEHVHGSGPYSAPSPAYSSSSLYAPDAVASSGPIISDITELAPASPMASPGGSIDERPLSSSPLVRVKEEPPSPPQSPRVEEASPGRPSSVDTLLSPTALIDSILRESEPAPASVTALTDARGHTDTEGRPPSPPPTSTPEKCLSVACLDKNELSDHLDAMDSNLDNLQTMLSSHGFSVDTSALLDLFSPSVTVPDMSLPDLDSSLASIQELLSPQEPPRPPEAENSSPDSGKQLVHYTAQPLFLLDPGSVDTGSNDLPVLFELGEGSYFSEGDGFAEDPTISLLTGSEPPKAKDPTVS
Sequence of CRX (O43186 whole entry): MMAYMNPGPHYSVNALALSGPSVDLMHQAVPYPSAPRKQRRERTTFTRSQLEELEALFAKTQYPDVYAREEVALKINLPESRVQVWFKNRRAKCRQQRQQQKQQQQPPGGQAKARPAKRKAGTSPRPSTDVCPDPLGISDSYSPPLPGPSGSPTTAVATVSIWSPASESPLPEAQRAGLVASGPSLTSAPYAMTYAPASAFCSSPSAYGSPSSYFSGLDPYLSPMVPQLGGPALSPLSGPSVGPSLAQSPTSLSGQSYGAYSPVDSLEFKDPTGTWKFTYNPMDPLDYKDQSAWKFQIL
Sequence of ETV6 (P41212 whole entry): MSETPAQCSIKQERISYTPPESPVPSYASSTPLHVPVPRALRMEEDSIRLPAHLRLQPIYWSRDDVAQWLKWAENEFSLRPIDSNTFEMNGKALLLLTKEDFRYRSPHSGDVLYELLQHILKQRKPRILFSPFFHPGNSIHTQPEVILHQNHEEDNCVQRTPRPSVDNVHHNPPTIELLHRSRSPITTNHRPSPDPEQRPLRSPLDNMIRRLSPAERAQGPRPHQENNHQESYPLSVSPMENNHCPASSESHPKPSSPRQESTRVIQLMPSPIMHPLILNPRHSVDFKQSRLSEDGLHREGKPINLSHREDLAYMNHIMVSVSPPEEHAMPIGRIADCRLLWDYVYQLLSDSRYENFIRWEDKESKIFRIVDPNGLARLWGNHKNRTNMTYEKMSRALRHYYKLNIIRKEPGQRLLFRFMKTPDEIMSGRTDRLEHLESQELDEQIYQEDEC
Sequence of ETV5 (P41161 whole entry): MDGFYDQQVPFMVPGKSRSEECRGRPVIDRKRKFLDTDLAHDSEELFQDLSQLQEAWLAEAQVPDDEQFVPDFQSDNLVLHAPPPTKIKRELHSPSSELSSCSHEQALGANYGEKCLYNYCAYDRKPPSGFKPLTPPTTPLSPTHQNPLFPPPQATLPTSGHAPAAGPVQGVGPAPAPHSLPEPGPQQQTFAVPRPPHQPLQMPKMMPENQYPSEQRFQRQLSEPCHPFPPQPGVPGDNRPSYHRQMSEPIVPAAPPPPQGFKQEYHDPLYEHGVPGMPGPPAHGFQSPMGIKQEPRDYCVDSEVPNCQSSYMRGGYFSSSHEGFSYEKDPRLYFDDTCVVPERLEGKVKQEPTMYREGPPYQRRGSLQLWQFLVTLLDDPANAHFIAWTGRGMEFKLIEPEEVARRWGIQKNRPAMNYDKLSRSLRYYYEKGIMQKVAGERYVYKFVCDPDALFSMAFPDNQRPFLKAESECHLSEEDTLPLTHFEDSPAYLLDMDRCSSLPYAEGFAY
Sequence of ETV1 (P50549 whole entry): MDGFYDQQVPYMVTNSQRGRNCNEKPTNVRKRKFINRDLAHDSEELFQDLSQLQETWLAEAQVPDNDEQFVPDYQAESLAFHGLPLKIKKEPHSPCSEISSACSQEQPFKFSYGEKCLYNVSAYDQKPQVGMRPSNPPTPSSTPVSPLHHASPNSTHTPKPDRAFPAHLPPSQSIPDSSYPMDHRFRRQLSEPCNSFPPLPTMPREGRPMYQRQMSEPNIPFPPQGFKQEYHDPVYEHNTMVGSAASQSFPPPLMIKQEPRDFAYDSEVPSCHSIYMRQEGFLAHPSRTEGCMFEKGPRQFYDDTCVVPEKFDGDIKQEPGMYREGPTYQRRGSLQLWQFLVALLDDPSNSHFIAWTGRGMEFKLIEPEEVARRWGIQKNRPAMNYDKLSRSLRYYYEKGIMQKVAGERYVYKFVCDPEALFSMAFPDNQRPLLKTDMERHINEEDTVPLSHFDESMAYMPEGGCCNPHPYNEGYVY
Sequence of ELF4 (Q99607 whole entry): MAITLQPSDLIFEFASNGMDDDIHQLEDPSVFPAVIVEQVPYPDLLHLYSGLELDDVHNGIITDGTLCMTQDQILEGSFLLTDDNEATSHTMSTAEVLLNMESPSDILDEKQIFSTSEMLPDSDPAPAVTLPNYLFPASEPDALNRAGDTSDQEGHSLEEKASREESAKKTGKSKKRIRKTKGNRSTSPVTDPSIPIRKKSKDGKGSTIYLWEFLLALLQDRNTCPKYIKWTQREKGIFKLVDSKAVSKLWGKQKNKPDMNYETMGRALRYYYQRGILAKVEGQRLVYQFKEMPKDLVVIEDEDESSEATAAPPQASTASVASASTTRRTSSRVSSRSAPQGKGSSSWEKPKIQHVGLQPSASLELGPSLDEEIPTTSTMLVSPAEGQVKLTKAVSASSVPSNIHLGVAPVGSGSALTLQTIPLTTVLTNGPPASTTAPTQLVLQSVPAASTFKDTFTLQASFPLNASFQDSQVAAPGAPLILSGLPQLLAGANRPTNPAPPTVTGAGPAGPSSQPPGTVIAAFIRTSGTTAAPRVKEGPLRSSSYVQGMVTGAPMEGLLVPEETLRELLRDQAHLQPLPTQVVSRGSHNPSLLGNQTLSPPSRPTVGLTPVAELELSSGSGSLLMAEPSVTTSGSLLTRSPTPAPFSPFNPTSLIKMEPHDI

With CGTTAA, the binding signal with FEV is 1.18 fold enrichment (6-mer frequency, TF over GST control); with ETV5, 1.21 fold enrichment (6-mer frequency, TF over GST control); with HSF1 it was 1.31 fold enrichment (6-mer frequency, TF over GST control); with SPIC, 1.34 fold enrichment (6-mer frequency, TF over GST control); with ELF4 it was 1.12 fold enrichment (6-mer frequency, TF over GST control); with ELK4 it was 1.07 fold enrichment (6-mer frequency, TF over GST control). For the same sequence, the binding signal is 1.36 fold enrichment (6-mer frequency, TF over GST control) in the assay with ETV2; 1.27 fold enrichment (6-mer frequency, TF over GST control) with ELF3; 1.7 fold enrichment (6-mer frequency, TF over GST control) with CRX; 1.09 fold enrichment (6-mer frequency, TF over GST control) with ETV1; 1.06 fold enrichment (6-mer frequency, TF over GST control) with ERF; 1.18 fold enrichment (6-mer frequency, TF over GST control) in the assay with ETV3L. Further, the binding signal is 1.12 fold enrichment (6-mer frequency, TF over GST control) in the assay with ETS2; 1.1 fold enrichment (6-mer frequency, TF over GST control) in the assay with SPDEF; 1.12 fold enrichment (6-mer frequency, TF over GST control) with ETV7; 1.19 fold enrichment (6-mer frequency, TF over GST control) with ELF5; 1.21 fold enrichment (6-mer frequency, TF over GST control) with ETV3; 1.16 fold enrichment (6-mer frequency, TF over GST control) with ETV6.
